# Measured values taken from PubChem BioAssay (Tox21).
# Values joined by “and” are separate entries in the source; they are usually repeats but may differ in a detail not shown here. Identical values can stand only once. Active and inactive are the calls of the source. A call without a number means that no potency is given here. The call rests on the fitted dose curve.
# Assay: G protein-coupled receptor (GPCR) small molecule agonists, calcium flux assay: HEK293 wild type cell line counter screen (AID 1920065)
# Conditions: HEK293 WT calcium flux, fluorescence, agonist mode; series mostly up to 57.6 µM
# From the text: U.S. Tox21 Program National Center for Advancing Translational Sciences [NCATS] Division of Preclinical Innovation [DPI] U.S. Environmental Protection Agency [EPA] National Institutes of Environmental Health Sciences [NIEHS] National Toxicology Program [NTP] U.S. Food and Drug Administration [FDA] Assay overview: The increased intracellular calcium release that occurred upon G protein-coupled receptor (GPCR) activation led to the frequent use of calcium flux assays to detect GPCR activation. For the purpose of studying and screening compounds that may activate GPCR, receptor-overexpressing models were typically generated using Hek293 wild-type (WT) cells. In order to eliminate the compounds that may have induced calcium release for non-specific activation, a counter-assay utilizing calcium flux on Hek293 WT cells was performed. The data were formulated in order to serve as a control for any calcium flux detection utilizing Hek293 cells with either GPCR overexpression or gene modification. The procurement of Hek293 WT cells from ATCC. Fluorescence intensity can be utilized to determine the activation of the compound in a calcium flux assay. As a counter control, this cell line was utilized to screen the Tox21 10K compound library.
# Assay Protocol Summary: Hek293 cells were dispensed at 1500cells/4uL/well in 1536-well black wall/clear bottom plates using a multidrop dispenser. After the assay plates were incubated at a 37 C/5% CO2 incubator for 18 hours, 4 uL of Calcium Dye Solution was added to each well. The plates were incubated at 37 C for 1 hour. For agonist mode, 23 nL of compounds dissolved in DMSO, positive control (ATP) or DMSO only was transferred to the assay plate by a pin tool station. The fluorescence intensity in the plates was measured using FDSS 7000EX kinetic plate reader with a filter set of Ex/Em=480/540 for 3 min at 1 sec intervals. Each test compound was measured at 15 concentrations and in triplicates.
# Potency means the concentration at half of the fitted maximal effect.
row,Structure (SMILES),Potency
1,O=c1cc[nH]c(=S)[nH]1,inactive
2,Cc1cccc(C)c1,inactive
3,CCCCCCCCCCC=CC1CC(=O)OC1=O (stereo not given),inactive
4,O=C(O)c1ccc2c(c1)C(=O)OC2=O,inactive
5,CCCCC(CC)COC(=O)c1ccc(N(C)C)cc1 (stereo not given),inactive
6,C=CC(=O)OCCCCCCCC(C)C,inactive
7,Nc1cccc(N)c1,inactive
8,CC(CCO)CC(C)(C)C (stereo not given),inactive
9,OC(CCl)CCl,inactive
10,CC(C)Cc1ccccc1,inactive
11,OC[C@@H](O)[C@@H](O)[C@H](O)[C@H](O)CO,inactive
12,Cc1cc(C)c(O)c(C)c1,inactive
13,OCc1cccc(Oc2ccccc2)c1,inactive
14,CC(=O)OCc1ccc2c(c1)OCO2,inactive
15,c1ccc2ccccc2c1,inactive
16,COC(=O)C1CCC(C(=O)OC)CC1 (stereo not given),inactive
17,Cc1ncc[nH]1,inactive
18,CN(C)CCOCCN(C)C,inactive
19,Clc1ccc(Cl)c(Cl)c1Cl,inactive
20,CCC1(c2ccccc2)C(=O)NCNC1=O,inactive

row,Structure (SMILES),Potency
1,c1cc(-c2ccncc2)ccn1,inactive
2,C=C(C#N)C(=O)OCC,inactive
3,Cc1cc(=O)oc2cc(O)ccc12,inactive
4,C=C(C)C(=O)O,inactive
5,Clc1ccc(Sc2cc(Cl)c(Cl)cc2Cl)cc1,inactive
6,Cc1ccc([N+](=O)[O-])c(C)c1,inactive
7,O=[N+]([O-])C(CO)(CO)CO,inactive
8,CC(C)=CCl,inactive
9,C/C=C(C)/C=C/C=C(C)C,inactive
10,C=C(C)C(=O)OCCCCCC,inactive
11,O=S(=O)(O)c1ccc2ccccc2c1,inactive
12,CC/C(C)=N/O,inactive
13,CC1(C)NC(=O)NC1=O,inactive
14,CN(C)CCOC(C)(c1ccccc1)c1ccccn1 (stereo not given),inactive
15,Nc1ccc(Cl)cc1Cl,inactive
16,CCN=c1cc2oc3cc(NCC)c(C)cc3c(-c3ccccc3C(=O)OCC)c-2cc1C,38.8 µM (active) and 30.9 µM (active)
17,OC[C@H]1O[C@@H](Oc2ccc(O)cc2)[C@H](O)[C@@H](O)[C@@H]1O,inactive
18,Cc1ccc(C)c(O)c1C,inactive
19,CCc1ccccc1CC,inactive
20,CCC(C)C=O (stereo not given),inactive
